The campaign covered roughly 360,000 compounds. About 3,900 (1.1%) were called active. This is one part of a sample in which actives are shown more often than they occur. Unmarked numbers belong to inactive results.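 The calls were made as follows: active = mean replicate inhibition score of at least 50 and every replicate individually at or above 50; inconclusive = only one of the two criteria met; inactive = mean below 50 and not all replicates reaching 50.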

Data on 62 compounds can be found in PubChem BioAssay AID651610 (Broad Institute, 2012).

A short description of this assay: blockers of JRFL envelope-mediated fusion – HeLa-JRFL effector, CEM21 target cells, luciferase, primary screen (AID 651610).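 Also: 0% = plate neutral controls and 100% = maraviroc near 300 nM.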 The settings on record: HeLa-JRFL Env/CEM21 cell fusion, active compounds read high; at 16.7 µM unless noted.
The inhibition is the change of the read-out against control, counted positive when it falls. Take `CN(C)C(=O)c1cccc(-c2cnc3sc(NCc4ccc5c(c4)OCO5)nn23)c1`: the inhibition is 68.4% [at 12.3 µM] (active).
Turning to `Cc1noc(C)c1S(=O)(=O)Nc1ccc2c(c1)CC(=O)N([C@H](C)CO)C[C@H](C)[C@H](CN(C)S(=O)(=O)c1cn(C)cn1)O2`, the inhibition is -15.2%.
As to `Cc1ccc(S(=O)(=O)N2CCC(C(=O)N3CCCCCCC3)CC2)cc1`, the inhibition was -2.71% [at 12.3 µM].
Take `COc1ccccc1CNC(=O)C[C@H]1C[C@H]2c3cc(NS(=O)(=O)c4ccc(F)cc4)ccc3O[C@H]2[C@@H](CO)O1`: the inhibition is -11.5%.
As for `C[C@@H]1CN([C@@H](C)CO)C(=O)c2cc(NC(=O)Nc3cccc4ccccc34)ccc2O[C@H]1CN(C)Cc1ccc(Cl)c(Cl)c1`, the inhibition is 2.97%.
Consider `COc1ccccc1NC(=O)CSc1nnc(Cn2nnc(-c3ccccc3)n2)n1-c1ccccc1`, for which the inhibition is -41.2% [at 12.3 µM].
In the case of `C[C@H]1CN([C@@H](C)CO)C(=O)c2cc(-c3cccc(C(=O)N(C)C)c3)cnc2O[C@H]1CN(C)S(=O)(=O)c1ccccc1`, the inhibition is -10.1%.
On to `CNC[C@H]1Oc2c(NC(=O)Nc3cccc4ccccc34)cccc2C(=O)N([C@H](C)CO)C[C@H]1C`, for which the inhibition is 56.8% (active).
For `C[C@@H]1CN([C@H](C)CO)C(=O)c2cc(NC(=O)c3ccncc3)ccc2O[C@H]1CN(C)Cc1ccc(Oc2ccccc2)cc1`, the inhibition is -5.1%.
Under `COc1ccc2c3c([nH]c2c1)[C@H](CO)N(C(=O)Nc1cccc(F)c1)CC31CCN(S(=O)(=O)c2ccccc2)CC1` stands 92.2% (active); under `C[C@H]1CN([C@@H](C)CO)C(=O)c2ccccc2-c2ccccc2CO[C@H]1CN(C)S(=O)(=O)c1ccccc1C#N`, 66.4% (active); under `C[C@H]1CCCCO[C@@H](CN(C)C(=O)Nc2ccccc2)[C@@H](C)CN([C@@H](C)CO)C(=O)c2cc(NC(=O)Nc3ccc(F)cc3)ccc2O1`, -14%.
With `C[C@H]1CN([C@@H](C)CO)C(=O)Cc2cc(NS(=O)(=O)c3ccc(F)cc3)ccc2O[C@H]1CN(C)Cc1ccc(C(F)(F)F)cc1`, the inhibition was -1.59%.
As to `O=C(COC(=O)c1ncc(Cl)c(Cl)c1Cl)NCc1ccccc1`, the inhibition is -4.53% [at 12.3 µM].
For `CO[C@@H]1CN(C)C(=O)c2ccc(NC(=O)c3cccc(Oc4ccccc4)c3)cc2OC[C@H](C)NC[C@@H]1C`, the inhibition is 12.8%.
Under `CCC(=O)Nc1ccc2c(c1)OC[C@H](C)N(Cc1ccccc1F)C[C@H](C)[C@@H](OC)CN(C)C2=O` stands 27.1%; under `O=C(Nc1cccn(Cc2c(Cl)cccc2Cl)c1=O)c1ccc(Cl)cc1`, 76.4% [at 12.3 µM] (active); under `CNS(=O)(=O)c1cccc(C(=O)NC2CCCc3ccccc32)c1` (configuration not stated), 15.1% [at 12.3 µM].
With `C[C@H]1CCCCO[C@@H](CN(C)Cc2ccc(C(F)(F)F)cc2)[C@@H](C)CN([C@@H](C)CO)C(=O)c2cc(NC(=O)Nc3ccccc3)ccc2O1`, the inhibition was 86.8% (active).
As to `CNC[C@@H]1Oc2c(NC(=O)Nc3ccc(OC)cc3)cccc2C(=O)N([C@@H](C)CO)C[C@@H]1C`, the inhibition is 5.18%.
Under `O=C1C=C(c2ccnc3cc(Cl)ccc23)C[C@@H](c2ccc3c(c2)OCO3)C1` stands 65.8% [at 12.3 µM] (active).
Under `CSc1ccc(CN2CCC2(C)C(=O)NCc2ccccc2Br)cc1` (configuration not stated) stands 26.2% [at 12.3 µM]; under `Cn1c(=O)c2c(nc(NCc3ccccc3)n2CC(N)=O)n(C)c1=O`, -8.78% [at 12.3 µM].
On to `COc1ccc(CN(C)C[C@H]2Oc3c(NS(=O)(=O)c4ccccc4)cccc3C(=O)N([C@@H](C)CO)C[C@H]2C)cc1`, for which the inhibition is 12%.
Take `COc1ccc(CNc2ncnc3ccccc23)cc1`: the inhibition is 77% [at 12.3 µM] (active).
Turning to `C[C@H](CO)N1C[C@H](C)[C@H](CN(C)S(=O)(=O)c2cccs2)Oc2ccc(NS(=O)(=O)c3ccccc3)cc2C1=O`, the inhibition was 37%.
Under `CC(C)NC(=O)N(C)C[C@@H]1OCCCC[C@@H](C)Oc2ccc(NC(=O)c3ccccc3)cc2C(=O)N([C@@H](C)CO)C[C@H]1C` stands -4.61%; under `C[C@@H]1CN([C@H](C)CO)C(=O)c2c(c3ccccc3n2C)-c2ccccc2CO[C@H]1CN(C)S(=O)(=O)c1ccccc1F`, 6.3%.
In the case of `CC1CCN(C(=O)COC(=O)c2cc(S(=O)(=O)N3CCOCC3)ccc2Cl)CC1`, the inhibition is 5.19% [at 12.3 µM].
In the case of `COC(=O)[C@@]1(C)[C@H]2C(=O)N(Cc3ccccc3)C(=O)[C@H]2[C@H]2CN=C(SCC3CC3)N21`, the inhibition is 84% [at 12.3 µM] (active).
With `NC(Cc1ccccc1)c1csc(Nc2cc(Oc3ccccc3)ncn2)n1` (configuration not stated), the inhibition is -44.1% [at 12.3 µM].
Take `C[C@@H]1CN([C@@H](C)CO)C(=O)c2cc(NC(=O)C3CCCCC3)ccc2O[C@@H](C)CCCCO[C@H]1CN(C)C(=O)CCC(F)(F)F`: the inhibition is 7.33%.
In the case of `CCOC(=O)c1c(NC(=O)C(C)Sc2c[nH]c3ccccc23)sc2c1CCC2` (configuration not stated), the inhibition was 67% [at 12.3 µM] (active).
`C[C@H](O)C#Cc1cnc2c(c1)C(=O)N([C@H](C)CO)C[C@@H](C)[C@H](CN(C)CC1CCCCC1)O2`: the inhibition is -6.75%.
Regarding `[N-]=[N+]=Nc1ccccc1C[C@@]1(C(=O)NCc2ccccc2)N=C(c2ccc(OCCCO)cc2)O[C@@H]1c1ccccc1`, the inhibition was 42.5%.
For the compound `Cc1cccc([C@@H]2[C@@H]3C(=O)N(Cc4ccccc4)C(=O)[C@@H]3[C@]3(Cc4ccc(Cl)cc4)C(=O)N(c4cccc(Cl)c4)C(=O)N23)c1`, the inhibition was -14.5% [at 12.3 µM].
As for `C[C@H](CO)N1C[C@H](C)[C@H](CN(C)CC2CCCCC2)OCCCC[C@H](C)Oc2ccc(NC(=O)c3ccncc3)cc2C1=O`, the inhibition was -17.1%.
Under `Cc1ccc(-c2noc(CSc3nnc(-c4cccs4)n3C)n2)cc1` stands 19.8% [at 12.3 µM]; under `Cc1cc(O)ccc1-c1cc(C(=O)NCc2cc(C(F)(F)F)cc(C(F)(F)F)c2)[nH]n1`, 59.8% [at 12.3 µM] (active).
With `O=C(N[C@@H]1C=C[C@H](CC(=O)N2CCCCC2)O[C@H]1CO)c1cccc(F)c1`, the inhibition was 2.78%.
Take `C[C@@H]1CN([C@H](C)CO)C(=O)c2ccccc2-c2ccccc2CO[C@H]1CN(C)C(=O)CCC(F)(F)F`: the inhibition was -2.05%.
As to `CC(C)c1cc(C(=O)NC2CCCCCC2)c2ccccc2n1`, the inhibition is 30.2% [at 12.3 µM].
For the compound `CCOC(=O)C1=C(CCc2ccccc2)NC(=O)NC1c1ccc2ccccc2c1` (configuration not stated), the inhibition is 6.29% [at 12.3 µM].
Under `O=C(c1ccccc1)N1CCN(c2cc(-c3ccccc3)nc3cc(-c4cccc(Cl)c4)nn23)CC1` stands 57.4% [at 12.3 µM] (active).
`Cc1ccc(NC(=O)c2nc[nH]c2C(=O)N[C@@H](CCCCNC(=O)OC(C)(C)C)C(=O)OC(C)(C)C)cc1`: the inhibition was 32.1% [at 12.3 µM].
Consider `Cc1ccccc1N1CCN(C(=O)c2cccnc2)CC1`, for which the inhibition was 6.64% [at 12.3 µM].
Take `Cc1cc(C)cc(NC(=S)NCCc2c[nH]c3ccccc23)c1`: the inhibition is 2.48% [at 12.3 µM].
As for `C[C@H]1CN([C@@H](C)CO)C(=O)Cc2cc(NC(=O)NC3CCCCC3)ccc2O[C@H]1CN(C)S(=O)(=O)c1cccs1`, the inhibition was 56.2% (active).
`C[C@@H]1CCCCO[C@@H](CN(C)S(=O)(=O)c2cn(C)cn2)[C@@H](C)CN([C@H](C)CO)C(=O)c2cc(NC(=O)c3ccncc3)ccc2O1`: the inhibition is 26.2%.
As to `CCS(=O)(=O)N[C@@H]1CC[C@@H](CC(=O)NCC2CC2)O[C@H]1CO`, the inhibition is -3.04%.
`C[C@H](CO)N1C[C@H](C)[C@@H](CN(C)Cc2ccc(C(=O)Nc3ccccc3N)cc2)Oc2c(NC(=O)c3ccc(-c4nccs4)cc3)cccc2C1=O`: the inhibition was -33.5%.
Under `C[C@@H]1CN([C@H](C)CO)C(=O)Cc2cc(NC(=O)Nc3ccc(F)cc3)ccc2O[C@@H]1CN(C)C(=O)Nc1ccc2c(c1)OCO2` stands 8.43%; under `C/C=C/c1ccccc1[C@H]1[C@@H](C#N)N(C(=O)Cc2ccccn2)[C@@H]1CO`, -20.6%.
Under `C[C@@H]1CN([C@H](C)CO)C(=O)c2cc(C#CC3(O)CCCC3)cnc2O[C@H]1CN(C)C(=O)C1CCC1` stands 1.03%; under `C[C@@H]1CCCCO[C@H](CN(C)C(=O)CCCN(C)C)[C@H](C)CN([C@H](C)CO)C(=O)c2cc(NC(=O)CCC(F)(F)F)ccc2O1`, 6%.
For `O=C(C[C@@H]1C[C@H]2c3cc(NS(=O)(=O)c4ccc(F)cc4)ccc3O[C@H]2[C@@H](CO)O1)NCc1ccccc1F`, the inhibition was 56.4% (active).
In the case of `C[C@@H]1CN([C@@H](C)CO)C(=O)Cc2cc(NS(=O)(=O)c3cccs3)ccc2O[C@@H]1CN(C)C(=O)Nc1ccc(C(F)(F)F)cc1`, the inhibition is 0.927%.
Turning to `CCC(=O)N(C)C[C@@H]1Oc2ncc(C3=CCCC3)cc2C(=O)N([C@H](C)CO)C[C@@H]1C`, the inhibition is 0.169%.
As to `CC1CN(Cc2nc3c(c(=O)n(C)c(=O)n3C)n2Cc2cccc(Cl)c2)CC(C)O1` (configuration not stated), the inhibition was 7.96% [at 12.3 µM].
`COc1ccc([Si](C)(C)[C@H]2[C@H](CCO)O[C@@]3(C(=O)N(Cc4cccc(N5CCOC5=O)c4)c4ccccc43)[C@@H]2C)cc1`: the inhibition was 61.7% (active).
For `C[C@H]1CN([C@@H](C)CO)S(=O)(=O)c2ccc(C#CC3CCCC3)cc2O[C@@H]1CN(C)C(=O)c1cccc(F)c1`, the inhibition was 33.9%.
Under `CCCC#Cc1ccc([C@@H]2[C@@H](C#N)N(C(=O)C3CC3)[C@H]2CO)cc1` stands -1.11%.
